In PubChem BioAssay (EPA / NIEHS):
Records with an inconclusive call do not appear. Activity calls are given as the source filed them. How the source made its calls: active means hit-call score of the fitted dose curve at least 0.9, where 1 is the maximum; inconclusive means response in the unintended direction; inactive means score below 0.9.

Tests used:
[1] = molecular target: human Neurokinin, NK2 Receptor, TACR2 (gene 6865) (UniProt P21452); experiment: NVS_GPCR_hNK2: NovaScreen (NVS) G Protein-Coupled Receptor Assay for human Neurokinin, NK2 Receptor (AID 2283278);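 further: actives reduce bound radioligand signal relative to DMSO baseline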
Chain of human Neurokinin, NK2 Receptor, TACR2 (gene 6865) (P21452 whole entry, looked up): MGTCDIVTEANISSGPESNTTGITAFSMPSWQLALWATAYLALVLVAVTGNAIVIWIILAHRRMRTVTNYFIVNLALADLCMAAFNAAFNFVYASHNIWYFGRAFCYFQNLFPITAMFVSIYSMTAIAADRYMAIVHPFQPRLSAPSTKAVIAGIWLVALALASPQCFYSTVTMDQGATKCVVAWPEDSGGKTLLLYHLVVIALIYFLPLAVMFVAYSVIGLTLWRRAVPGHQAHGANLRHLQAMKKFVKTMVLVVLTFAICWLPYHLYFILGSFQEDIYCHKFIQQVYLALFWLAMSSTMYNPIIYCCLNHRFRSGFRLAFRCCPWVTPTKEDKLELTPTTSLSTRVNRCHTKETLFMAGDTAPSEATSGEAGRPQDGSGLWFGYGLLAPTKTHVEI
Summary of the method: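 Filter-based scintillation counting measured radioligand bound to receptor extracted from CHO cells, 4 hours after compound addition. Chemicals screened first at 25 uM in duplicate, with actives retested in concentration series relative to DMSO.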

[2] = molecular target: human Orphanin, Opioid Related Nociceptin Receptor 1 (ORL1), OPRL1 (gene 4987) (UniProt P41146); experiment: NVS_GPCR_hORL1: NovaScreen (NVS) G Protein-Coupled Receptor Assay for human Orphanin, Opioid Related Nociceptin Receptor 1 (ORL1) (AID 2283283)
Chain of human Orphanin, Opioid Related Nociceptin Receptor 1 (ORL1), OPRL1 (gene 4987) (P41146 whole entry, looked up): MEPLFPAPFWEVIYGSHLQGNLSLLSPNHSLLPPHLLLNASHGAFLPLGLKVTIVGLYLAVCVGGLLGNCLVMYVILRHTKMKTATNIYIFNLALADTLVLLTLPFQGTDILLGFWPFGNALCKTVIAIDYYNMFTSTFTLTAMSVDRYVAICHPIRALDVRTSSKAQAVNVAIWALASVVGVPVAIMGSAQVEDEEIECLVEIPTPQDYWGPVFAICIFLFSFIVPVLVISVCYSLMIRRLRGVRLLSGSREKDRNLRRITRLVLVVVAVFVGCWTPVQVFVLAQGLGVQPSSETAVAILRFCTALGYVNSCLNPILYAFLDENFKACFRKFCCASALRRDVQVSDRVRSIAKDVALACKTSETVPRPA
Summary of the method: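 Filter-based radioligand displacement with receptor extracted from HEK293 cells, read 1 hour after dosing by scintillation counting. Duplicate single-point screen at 25 uM; qualifying chemicals then run in concentration-response to 50 uM, analysed relative to DMSO.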

[3] = molecular target: human Vasopressin 1A Receptor (V1A), AVPR1A (gene 552) (UniProt P37288); experiment: NVS_GPCR_hV1A: NovaScreen (NVS) G Protein-Coupled Receptor Assay for human Vasopressin 1A Receptor (V1A) (AID 2283284)
Chain of human Vasopressin 1A Receptor (V1A), AVPR1A (gene 552) (P37288 whole entry, looked up): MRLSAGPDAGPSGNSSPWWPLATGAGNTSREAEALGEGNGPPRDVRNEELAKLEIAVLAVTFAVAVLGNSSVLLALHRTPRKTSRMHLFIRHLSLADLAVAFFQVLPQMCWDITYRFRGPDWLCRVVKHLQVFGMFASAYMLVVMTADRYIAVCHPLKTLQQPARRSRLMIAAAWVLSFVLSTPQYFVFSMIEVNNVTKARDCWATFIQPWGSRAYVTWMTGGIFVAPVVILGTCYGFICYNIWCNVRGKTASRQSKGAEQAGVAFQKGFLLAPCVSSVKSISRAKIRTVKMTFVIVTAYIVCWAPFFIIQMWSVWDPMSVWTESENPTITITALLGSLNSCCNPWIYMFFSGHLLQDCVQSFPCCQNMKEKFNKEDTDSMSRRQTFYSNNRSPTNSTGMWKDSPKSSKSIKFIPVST
Summary of the method: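 Cell-free radioligand displacement on human platelet preparations, 1.5 h incubation, filter-based scintillation counting. Chemicals first tested in duplicate at 25 uM; actives then run in concentration-response up to 50 uM, loss of signal fitted against DMSO.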

[4] = molecular target: rat Serotonin, 5-Hydroxytryptamine Receptor 1 (5HT1), Non-Selective Binding, Htr1a (gene 24473) (UniProt P19327); experiment: NVS_GPCR_r5HT1_NonSelective: NovaScreen (NVS) G Protein-Coupled Receptor Assay for rat Serotonin, 5-Hydroxytryptamine Receptor 1 (5HT1), Non-Selective Binding (AID 2283286)
Summary of the method: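 Rat cortical membranes, radioligand displacement, 1 h incubation, read by filter scintillation. Primary screen in duplicate at 25 uM. Hits (e.g. ≥30% inhibition) went to concentration-response up to 50 uM, fitted as loss of binding versus DMSO.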

[5] = molecular target: mouse Cholecystokinin, CCK1 Receptor (CCKA), Cckar (gene 12425) (UniProt O08786); experiment: NVS_GPCR_mCCKAPeripheral: NovaScreen (NVS) G Protein-Coupled Receptor Assay for mouse Cholecystokinin, CCK1 Receptor (CCKA) (AID 2283285)
Chain of mouse Cholecystokinin, CCK1 Receptor (CCKA), Cckar (gene 12425) (O08786 whole entry, looked up): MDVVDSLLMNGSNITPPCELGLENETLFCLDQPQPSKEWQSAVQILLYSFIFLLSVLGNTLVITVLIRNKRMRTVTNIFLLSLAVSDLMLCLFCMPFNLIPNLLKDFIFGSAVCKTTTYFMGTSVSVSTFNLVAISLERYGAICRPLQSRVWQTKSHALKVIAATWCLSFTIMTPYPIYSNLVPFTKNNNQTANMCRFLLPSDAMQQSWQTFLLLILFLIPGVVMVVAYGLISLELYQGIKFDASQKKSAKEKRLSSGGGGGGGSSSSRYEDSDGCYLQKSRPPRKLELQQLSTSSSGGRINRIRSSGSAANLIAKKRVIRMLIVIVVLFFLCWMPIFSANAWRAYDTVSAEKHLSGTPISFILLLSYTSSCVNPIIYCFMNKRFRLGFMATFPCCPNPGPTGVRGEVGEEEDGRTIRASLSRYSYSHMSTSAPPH
Summary of the method: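 Radioligand competitive displacement on mouse pancreatic membranes, 2 h incubation; filter-based scintillation counting, loss of signal versus DMSO. Single-concentration screen at 25 uM in duplicate, actives retested in concentration-response up to 50 uM.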

[6] = system: guinea pig Atrionatriuretic Peptide Receptor A (ANPA), gene 100135578; experiment: NVS_GPCR_gANPA: NovaScreen (NVS) G Protein-Coupled Receptor Assay for guinea pig Atrionatriuretic Peptide Receptor A (ANPA) (AID 2283291)
Summary of the method: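 Radioligand binding to guinea pig cerebellar membranes was measured after 1 h by filter-based scintillation counting. Chemicals were tested in duplicate at 25 uM, with hits run in concentration-response to a maximum of 50 uM. Binding loss was fitted against DMSO.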

[7] = molecular target: guinea pig Bradykinin Receptor B2 (BK2), BDKRB2 (gene 100135486) (UniProt O70526); experiment: NVS_GPCR_gBK2: NovaScreen (NVS) G Protein-Coupled Receptor Assay for guinea pig Bradykinin Receptor B2 (BK2) (AID 2283292)
Chain of guinea pig Bradykinin Receptor B2 (BK2), BDKRB2 (gene 100135486) (O70526 whole entry, looked up): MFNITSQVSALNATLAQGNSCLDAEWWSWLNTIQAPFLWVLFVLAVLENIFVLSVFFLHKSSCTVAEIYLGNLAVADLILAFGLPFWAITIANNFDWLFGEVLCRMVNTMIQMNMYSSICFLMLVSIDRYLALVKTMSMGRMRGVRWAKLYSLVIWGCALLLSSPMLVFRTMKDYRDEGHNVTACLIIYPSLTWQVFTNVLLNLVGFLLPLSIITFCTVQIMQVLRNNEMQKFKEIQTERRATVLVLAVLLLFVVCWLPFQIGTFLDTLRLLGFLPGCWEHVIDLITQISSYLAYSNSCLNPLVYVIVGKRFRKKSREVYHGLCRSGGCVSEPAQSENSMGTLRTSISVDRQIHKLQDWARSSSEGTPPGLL
Summary of the method: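 Radioligand displacement on guinea pig ileum membranes for 1 h, read by filter-based scintillation counting; loss of signal relative to DMSO. Compounds were screened in duplicate at 25 uM, and those passing the threshold were retested in concentration-response up to 50 uM.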

[8] = molecular target: human Thromboxane A2 Receptor (TXA2), TBXA2R (gene 6915) (UniProt P21731); experiment: NVS_GPCR_hTXA2: NovaScreen (NVS) G Protein-Coupled Receptor Assay for human Thromboxane A2 Receptor (TXA2) (AID 2283282);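 further: actives reduce bound radioligand signal relative to DMSO baseline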
Chain of human Thromboxane A2 Receptor (TXA2), TBXA2R (gene 6915) (P21731 whole entry, looked up): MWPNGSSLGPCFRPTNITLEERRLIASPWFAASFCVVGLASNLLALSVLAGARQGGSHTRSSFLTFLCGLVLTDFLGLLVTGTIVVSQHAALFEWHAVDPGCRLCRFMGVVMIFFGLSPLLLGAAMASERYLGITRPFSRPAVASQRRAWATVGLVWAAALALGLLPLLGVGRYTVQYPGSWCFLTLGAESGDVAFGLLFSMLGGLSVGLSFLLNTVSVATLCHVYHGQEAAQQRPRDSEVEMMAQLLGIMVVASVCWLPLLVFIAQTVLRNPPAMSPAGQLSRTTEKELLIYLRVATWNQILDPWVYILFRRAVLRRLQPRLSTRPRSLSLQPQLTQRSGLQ
Summary of the method: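 Filter scintillation counting of bound radioligand, human platelet protein, 1 h exposure. Single-concentration duplicates (25 uM) first, concentration-response follow-up for actives. Binding loss scored against DMSO baseline.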

[9] = molecular target: Muscarinic acetylcholine receptor M5 (Homo sapiens) (UniProt P08912); experiment: NVS_GPCR_hM5: NovaScreen (NVS) G Protein-Coupled Receptor Assay for human Muscarinic, M5 Receptor (AID 2283275)
Chain of Muscarinic acetylcholine receptor M5 (Homo sapiens) (P08912 whole entry, looked up): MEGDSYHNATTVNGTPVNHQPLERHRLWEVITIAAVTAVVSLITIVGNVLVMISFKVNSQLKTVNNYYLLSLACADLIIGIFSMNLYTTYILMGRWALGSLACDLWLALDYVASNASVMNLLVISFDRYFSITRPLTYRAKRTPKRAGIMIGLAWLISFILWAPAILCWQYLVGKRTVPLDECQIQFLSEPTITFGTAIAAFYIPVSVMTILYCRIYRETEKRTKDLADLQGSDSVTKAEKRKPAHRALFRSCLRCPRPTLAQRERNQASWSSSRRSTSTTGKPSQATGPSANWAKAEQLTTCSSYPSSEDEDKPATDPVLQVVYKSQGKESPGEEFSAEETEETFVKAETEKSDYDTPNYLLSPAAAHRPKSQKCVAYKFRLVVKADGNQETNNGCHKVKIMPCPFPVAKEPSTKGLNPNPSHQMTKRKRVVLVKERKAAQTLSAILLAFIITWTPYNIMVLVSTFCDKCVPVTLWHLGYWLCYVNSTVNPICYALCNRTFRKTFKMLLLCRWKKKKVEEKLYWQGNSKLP
Summary of the method: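 Radioligand displacement on CHO-derived membrane preparations, 1 h, filter-based scintillation counting. Single-concentration duplicate screen at 25 uM; hits (e.g. 30% inhibition) retested in singleton concentration-response up to 50 uM. Loss of binding fitted versus DMSO.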

[10] = system: rabbit Platelet Activating Factor Receptor (PAF), gene 100354046; experiment: NVS_GPCR_rabPAF: NovaScreen (NVS) G Protein-Coupled Receptor Assay for rabbit Platelet Activating Factor Receptor (PAF) (AID 2283287)
Summary of the method: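 Rabbit platelet membrane preparation; radioligand displacement read by filter-based scintillation counting 1 h after dosing, loss of signal versus DMSO. Primary screen in duplicate at 25 uM, actives followed up in concentration series.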

[11] = molecular target: human Muscarinic, M4 Receptor, CHRM4 (gene 1132) (UniProt P08173); experiment: NVS_GPCR_hM4: NovaScreen (NVS) G Protein-Coupled Receptor Assay for human Muscarinic, M4 Receptor (AID 2283274)
Chain of human Muscarinic, M4 Receptor, CHRM4 (gene 1132) (P08173 whole entry, looked up): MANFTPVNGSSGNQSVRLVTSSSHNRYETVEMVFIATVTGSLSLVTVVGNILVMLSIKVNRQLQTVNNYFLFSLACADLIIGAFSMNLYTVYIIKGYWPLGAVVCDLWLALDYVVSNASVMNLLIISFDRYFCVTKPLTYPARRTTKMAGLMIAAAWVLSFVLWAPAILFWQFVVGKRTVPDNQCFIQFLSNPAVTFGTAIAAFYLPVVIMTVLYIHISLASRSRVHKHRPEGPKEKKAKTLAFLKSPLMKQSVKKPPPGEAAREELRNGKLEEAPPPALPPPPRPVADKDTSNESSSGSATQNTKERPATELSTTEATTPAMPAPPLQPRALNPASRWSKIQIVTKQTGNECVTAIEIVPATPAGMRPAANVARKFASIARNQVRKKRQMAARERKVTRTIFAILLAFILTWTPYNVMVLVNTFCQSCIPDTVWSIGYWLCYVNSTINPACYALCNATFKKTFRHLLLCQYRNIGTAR
Summary of the method: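 Cell-free radioligand displacement using CHO-derived human M4 receptor protein, 1 h after dosing; bound radioactivity by filtration and scintillation counting. Primary screen single 25 uM duplicate, actives followed in concentration series.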

[12] = molecular target: human Opioid Receptor Delta 1 (Opiate D1), OPRD1 (gene 4985) (UniProt P41143); experiment: NVS_GPCR_hOpiate_D1: NovaScreen (NVS) G Protein-Coupled Receptor Assay for human Opioid Receptor Delta 1 (Opiate D1) (AID 2283280)
Chain of human Opioid Receptor Delta 1 (Opiate D1), OPRD1 (gene 4985) (P41143 whole entry, looked up): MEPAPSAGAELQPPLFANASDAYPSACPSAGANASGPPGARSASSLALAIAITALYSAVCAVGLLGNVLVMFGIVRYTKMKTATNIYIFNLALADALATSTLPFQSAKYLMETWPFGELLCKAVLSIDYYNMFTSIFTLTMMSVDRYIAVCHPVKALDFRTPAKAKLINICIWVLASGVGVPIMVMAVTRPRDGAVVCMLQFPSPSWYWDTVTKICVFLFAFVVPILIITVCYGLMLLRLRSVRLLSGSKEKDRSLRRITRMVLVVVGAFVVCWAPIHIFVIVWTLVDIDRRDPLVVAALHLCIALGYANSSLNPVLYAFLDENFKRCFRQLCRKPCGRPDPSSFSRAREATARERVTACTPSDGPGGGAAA
Summary of the method: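 Radioligand displacement on membranes from CHO cells expressing the receptor, read by filter scintillation counting 1 h after dosing. Duplicate single-point screen at 25 uM, then concentration series for actives; loss of signal versus DMSO.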

[13] = molecular target: mouse Cholecystokinin, CCK2 Receptor (CCKB), Cckbr (gene 12426) (UniProt P56481); experiment: NVS_GPCR_mCKKBCentral: NovaScreen (NVS) G Protein-Coupled Receptor Assay for mouse Cholecystokinin, CCK2 Receptor (CCKB) (AID 2283293)
Chain of mouse Cholecystokinin, CCK2 Receptor (CCKB), Cckbr (gene 12426) (P56481 whole entry, looked up): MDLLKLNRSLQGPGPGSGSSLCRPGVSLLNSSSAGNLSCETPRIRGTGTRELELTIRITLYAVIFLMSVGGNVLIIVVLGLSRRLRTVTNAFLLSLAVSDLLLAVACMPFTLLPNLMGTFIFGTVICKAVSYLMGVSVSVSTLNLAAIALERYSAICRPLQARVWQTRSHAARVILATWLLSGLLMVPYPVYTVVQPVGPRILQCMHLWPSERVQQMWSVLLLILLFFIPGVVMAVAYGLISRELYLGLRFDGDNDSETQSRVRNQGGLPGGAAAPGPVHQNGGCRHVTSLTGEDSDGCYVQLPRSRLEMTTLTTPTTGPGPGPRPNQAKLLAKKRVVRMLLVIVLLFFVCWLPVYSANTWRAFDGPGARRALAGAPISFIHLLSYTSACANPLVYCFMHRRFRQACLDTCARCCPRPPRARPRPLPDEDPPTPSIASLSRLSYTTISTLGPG
Summary of the method: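 Radioligand displacement binding on mouse forebrain membranes, 2 h exposure, filter-based scintillation counting. Primary screen in duplicate at 25 uM; actives (e.g. ≥30% inhibition) retested in concentration-response up to 50 uM; loss of binding signal relative to DMSO.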

[14] = molecular target: human Neuropeptide Receptor Y1 (NPY1), NPY1R (gene 4886) (UniProt P25929); experiment: NVS_GPCR_hNPY1: NovaScreen (NVS) G Protein-Coupled Receptor Assay for human Neuropeptide Receptor Y1 (NPY1) (AID 2283276)
Chain of human Neuropeptide Receptor Y1 (NPY1), NPY1R (gene 4886) (P25929 whole entry, looked up): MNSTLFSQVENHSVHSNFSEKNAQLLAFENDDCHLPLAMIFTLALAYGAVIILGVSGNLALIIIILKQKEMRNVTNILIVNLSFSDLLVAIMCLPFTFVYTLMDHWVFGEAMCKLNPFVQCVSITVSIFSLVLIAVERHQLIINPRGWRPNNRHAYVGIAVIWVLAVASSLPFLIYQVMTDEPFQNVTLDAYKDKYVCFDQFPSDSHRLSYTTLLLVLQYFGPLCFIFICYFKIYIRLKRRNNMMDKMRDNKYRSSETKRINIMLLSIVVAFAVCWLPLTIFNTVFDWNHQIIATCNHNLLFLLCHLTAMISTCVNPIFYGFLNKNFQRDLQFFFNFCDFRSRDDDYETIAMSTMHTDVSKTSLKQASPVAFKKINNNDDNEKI
Summary of the method: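 Cell-free radioligand binding using receptor extracted from SK-N-MC cells, 1 h incubation, filter-based scintillation counting. Primary screen single concentration 25 uM in duplicate; actives followed in concentration series. Loss of bound signal scored versus DMSO.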

[15] = molecular target: human Purinergic Receptor P2Y, P2RY1 (gene 5028) (UniProt P47900); experiment: NVS_GPCR_hPY2: NovaScreen (NVS) G Protein-Coupled Receptor Assay for human Purinergic Receptor P2Y (AID 2283281)
Chain of human Purinergic Receptor P2Y, P2RY1 (gene 5028) (P47900 whole entry, looked up): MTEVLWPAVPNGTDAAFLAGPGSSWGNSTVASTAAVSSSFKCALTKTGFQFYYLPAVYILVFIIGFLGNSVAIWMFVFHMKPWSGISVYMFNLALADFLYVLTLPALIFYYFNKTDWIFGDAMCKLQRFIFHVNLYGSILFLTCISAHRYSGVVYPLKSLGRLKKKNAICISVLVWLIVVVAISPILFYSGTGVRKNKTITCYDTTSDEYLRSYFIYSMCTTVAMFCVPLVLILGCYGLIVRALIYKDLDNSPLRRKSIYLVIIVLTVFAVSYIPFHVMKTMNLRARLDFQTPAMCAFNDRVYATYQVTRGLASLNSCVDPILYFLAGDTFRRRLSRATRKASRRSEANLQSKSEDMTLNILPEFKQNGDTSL
Summary of the method: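 Cell-free radioligand binding using U937-derived protein, 1 h after dosing, filter-based scintillation counting. Screened in duplicate at 25 uM; actives rerun as concentration-response up to 50 uM; loss of signal versus DMSO.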

O=[N+]([O-])C(Br)(CO)CO
AC50 [1]: 1.21 µM (active)
AC50 [2]: 5.41 µM (active)
outcome [3]: inactive
AC50 [4]: 32.8 µM (active)

C[C@]12C=CC3=C4CCC(=O)C=C4CC[C@H]3[C@@H]1CC[C@@H]2O
AC50 [1]: 15.6 µM (active)

CN(C)[C@@H]1C(=O)C(C(N)=O)=C(O)[C@@]2(O)C(=O)C3=C(O)c4c(O)cccc4[C@@](C)(O)[C@H]3C[C@@H]12
AC50 [5]: 25 µM (active)

COc1cc(C=O)cc2c1[C@H](COC(N)=O)[C@]1(OC(C)=O)ON2C[C@H]2[C@@H]1N2C(C)=O
outcome [6]: inactive

CCCSC(=O)N(CCC)CCC
outcome [7]: inactive

N#CC(Br)(Br)C(N)=O
outcome [1]: inactive
AC50 [2]: 41.2 µM (active)

Oc1ccc2ccc3cccc4ccc1c2c34
outcome [1]: inactive
outcome [8]: inactive

c1ccc(C2CO2)cc1 (centres undefined)
outcome [9]: inactive

CC(C)N(Cc1ccccc1)C(=O)C(C)(C)C
AC50 [10]: 13.1 µM (active)

CCN(CC)CCO
outcome [11]: inactive

CCCCCOC(=O)c1ccccc1C(=O)OCCCCC
outcome [12]: inactive
outcome [2]: inactive
outcome [5]: inactive
outcome [13]: inactive

CCCCCCCCn1sccc1=O
AC50 [14]: 6.28 µM (active)
outcome [15]: inactive
AC50 [8]: 9.13 µM (active)
AC50 [2]: 14.1 µM (active)

Cc1ccc(N)c(N)c1
outcome [1]: inactive
